Measured values: PubChem BioAssay (NCI)
This is part of a sample that, as a whole, favours compounds with a hit. Of some 83,000 tested, about 20% had one in any assay.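 Negative percent growth values reflect cell death: -40 means 40% of the cells present at the start died, and -100 means all died.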 The source made the active and inactive calls. Rule for the calls: active = growth percent below 10; inactive = the rest.

Each molecule was assayed on SN12C renal (assay: NCI-60 one-dose screen, 48 h (100 = growth as untreated, 0 = no growth, -100 = all killed)). Settings: 10 µM unless noted.

Structure (SMILES) | growth
CCC(C)CC(N)O (stereo unspecified) | 109% (inactive)
S=C(N/N=C/c1cc(Cl)cc(Cl)c1)NC12CC3CC(CC(C3)C1)C2 | 88.6% (inactive)
O=CN/N=C/c1ccc(Cl)c([N+](=O)[O-])c1 | 21.2% (inactive)
CNc1ccc(Nc2ccc(S(=O)(=O)O)cc2)c2c1C(=O)c1ccccc1C2=O | 92.8% (inactive)
O=C(Nc1ccc(Cl)c(Cl)c1)O/N=C\c1c(Cl)ccc([N+](=O)[O-])c1Cl | -52.4% (active)
C/C(=C\c1ccc2ccccc2c1)[N+](=O)[O-] | 89.6% (inactive)
CCCCCCCCC1OC1CCCCCCCC(=O)O (stereo unspecified) | 94.5% (inactive)
CN1NC(c2ccccc2)NN(C)C1=O | 98.4% (inactive)
CC(=O)OC1/C=C\CC/C=C\C1 (stereo unspecified) | 95.8% (inactive)
O=C(/C=C\c1ccc(NCc2ccc(C(=O)O)cc2)cc1)CCl | 79.7% (inactive)
CCCCCCC(C)N(CC(C)(C)O)C(=O)c1ccc([N+](=O)[O-])cc1 (stereo unspecified) | 104% (inactive)
CNCCCNCCCCNCCCN1C(=O)c2ccc3c4c(ccc(c24)C1=O)C(=O)N(CCCNCc1ccccc1OC)C3=O | 24.6% (inactive)
CC(O)CN(CC(C)O)N(CC(C)O)CC(C)O (stereo unspecified) | 107% (inactive)
COc1ccc(/C=C2\CCCC3=C2N=C2SC=NN2C3c2ccc(OC)c(OC)c2)cc1OC (stereo unspecified) | 40.7% (inactive)
CCN(CC)CCCNc1c2ccc(Cl)cc2nc2ccc(OC)cc12 | 10.7% (inactive)
O=C1C=C(OCC=C(C(F)(F)F)C(F)(F)F)c2ccccc2C1=O | -15.1% (active)
Cc1ccc(S(=O)(=O)N/N=C2\CC3CCC2C3)cc1 (stereo unspecified) | 99.9% (inactive)
O=C(O)CS(=O)c1ccc(Cl)cc1 (stereo unspecified) | 104% (inactive)
CCN(CC)CCCC(C)Nc1c(C)cnc2cc(Cl)c(C)cc12 (stereo unspecified) | 94.5% (inactive)
Oc1ccc([S+](c2ccc(O)cc2)c2ccc(O)cc2)cc1 | 95.2% (inactive)
CC(=O)Nc1ccc(C(=O)/C=C/c2ccc(N(C)C)cc2)cc1 | 98.2% (inactive)
CC(=O)c1ccc2c(c1)c1ccccc1n2C | 92.1% (inactive)
CC1(C)NC(=S)NC1=O | 105% (inactive)

Each molecule was assayed on UO-31 renal in the same assay as above. Settings: 10 µM unless noted.

Structure (SMILES) | growth
COc1cc2c(c(OC)c1OC)C(=O)CC(c1cccc(C(=O)Nc3cccc(Br)c3)c1)O2 (stereo unspecified) | 51.3% (inactive)
CCC(C)CC(N)O (stereo unspecified) | 101% (inactive)
S=C(N/N=C/c1cc(Cl)cc(Cl)c1)NC12CC3CC(CC(C3)C1)C2 | 69% (inactive)
CCCNC(=O)Oc1ccc(/C(=C(/CC)Cc2ccccc2)c2ccc(OCCN(CC)CC)cc2)cc1 | 51.5% (inactive)
O=CN/N=C/c1ccc(Cl)c([N+](=O)[O-])c1 | 80.1% (inactive)
CNc1ccc(Nc2ccc(S(=O)(=O)O)cc2)c2c1C(=O)c1ccccc1C2=O | 102% (inactive)
O=C(/C=C1\C(=O)N(Cc2ccccc2)c2ccccc21)c1ccc(OCCN2CCCCC2)cc1 | -25.9% (active)
Cc1ccc(C(=O)NN)cc1 | 104% (inactive)
CC1Cc2cc(F)ccc2-n2cccc21 (stereo unspecified) | 99.5% (inactive)
CCCCCCCCCCN1CC2CCCCC2C1 (stereo unspecified) | 65.5% (inactive)
O=C(Nc1ccc(Cl)c(Cl)c1)O/N=C\c1c(Cl)ccc([N+](=O)[O-])c1Cl | -32.6% (active)
C/C(=C\c1ccc2ccccc2c1)[N+](=O)[O-] | -80.1% (active)
CCCCCCCCC1OC1CCCCCCCC(=O)O (stereo unspecified) | 96.7% (inactive)
Cc1sc(NC(=O)c2ccc(C(C)(C)C)cc2)c(C(=O)O)c1C | 89.9% (inactive)
CN1NC(c2ccccc2)NN(C)C1=O | 67.8% (inactive)
COc1cc2cc3cc4cc(OC)c(OC)cc4c(C)[n+]3cc2cc1OC (tested in a mixture with another compound) | 59.6% (inactive)
CC(C)(C)C(=O)OCOP(=O)(OCOC(=O)C(C)(C)C)C1CC(O)N(O)C1=O (stereo unspecified) | 18.6% (inactive)
CC(=O)OC1/C=C\CC/C=C\C1 (stereo unspecified) | 93.5% (inactive)
O=C(/C=C\c1ccc(NCc2ccc(C(=O)O)cc2)cc1)CCl | 78.6% (inactive)
CCCCCCC(C)N(CC(C)(C)O)C(=O)c1ccc([N+](=O)[O-])cc1 (stereo unspecified) | 58.6% (inactive)
COc1ccc(/C=N/c2cc(C(C)(C)C)nn2-c2ccccc2)cc1 | 94.5% (inactive)
COc1ccc(/C=C2\SC(=O)N(Cc3cc(=O)oc4ccc(OC)cc34)C2=O)cc1 | 70.6% (inactive)
CNCCCNCCCCNCCCN1C(=O)c2ccc3c4c(ccc(c24)C1=O)C(=O)N(CCCNCc1ccccc1OC)C3=O | 16.8% (inactive)
